This is part of a sample that, as a whole, favours compounds with a hit. Of some 83,000 tested, about 20% had one in any assay.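 Plates (96-well) were seeded with cells, treated with compound at one concentration, and incubated for 48 hours before percent growth was determined.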 A number with no mark means an inactive call. Active and inactive are the calls of the source. How the source made its calls: active means growth percent below 10; inactive means the rest.
Assays:
Experiment in all cases: NCI-60 one-dose screen, 48 h (100 = growth as untreated, 0 = no growth, -100 = all killed)
Details in all cases: 10 µM unless noted
NCI-H23 lung = system: NCI-H23 lung
NCI-H226 lung = system: NCI-H226 lung
NCI-H322M lung = system: NCI-H322M lung
HOP-62 NSCLC = system: HOP-62 NSCLC
NCI-H460 lung = system: NCI-H460 lung
HOP-92 NSCLC = system: HOP-92 NSCLC
NCI-H522 lung = system: NCI-H522 lung
A549/ATCC NSCLC = system: A549/ATCC NSCLC
786-0 renal = system: 786-0 renal
COLO 205 colon = system: COLO 205 colon

| Structure (SMILES) | growth (NCI-H23 lung) | growth (NCI-H226 lung) | growth (NCI-H322M lung) | growth (HOP-62 NSCLC) | growth (NCI-H460 lung) | growth (HOP-92 NSCLC) | growth (NCI-H522 lung) | growth (A549/ATCC NSCLC) | growth (786-0 renal) | growth (COLO 205 colon) |
| --- | --- | --- | --- | --- | --- | --- | --- | --- | --- | --- |
| COc1cc2nc(Cl)nc(Nc3ccc(S(=O)(=O)Nc4nccs4)cc3)c2cc1OC | 101% | 91.9% | 102% | 92% | 106% | 118% | 91.3% | 102% | 101% | 110% |
| N#Cc1c(-c2cccc(Cl)c2)cc(-c2cccc(Cl)c2)[nH]c1=O | 79.8% | 94% | 87.2% | 71.3% | 77.1% | 44% | 64.4% | 61.9% | 87.6% | 108% |
| O=C(Nc1ccccc1-c1nc2ccccc2c(=O)[nH]1)c1cc2ccccc2[nH]1 | 82.4% | 72.2% | 84.2% | 71.6% | 93.2% | 68.7% | 78.8% | 87.6% | 98.1% | 103% |
| O=C(CCc1nnc(CN(c2ccccc2)c2ccccc2)o1)c1nc2ccccc2[nH]1 | 85.1% | 107% | 84.4% | 89.1% | 99.6% | 60.6% | 73.9% | 94.7% | 100% | 102% |
| Clc1ccc(-c2c3ccc(=[N+]4CCCCC4)cc-3oc3cc(N4CCCCC4)ccc23)cc1 | -85.2% (active) | -87.6% (active) | -88.4% (active) | -89% (active) | -76.2% (active) | -70.1% (active) | -87.7% (active) | -67.4% (active) | -96.5% (active) | -71.1% (active) |
| O=C1c2cccc(NCCN=Cc3cc([N+](=O)[O-])ccc3O)c2C(=O)c2c(NCCN=Cc3cc([N+](=O)[O-])ccc3O)cccc21 | 75% | 77% | 77% | 55.4% | 53.4% | 62.4% | 45% | 84.6% | 82.6% | 55.9% |
| CCN(CC)S(=O)(=O)c1cccc(-c2ccc3c(NC(=O)C4CC4)n[nH]c3c2)c1 | 28.5% [6.25 µM] | 26.5% [6.25 µM] | 55.6% [6.25 µM] | 18.5% [6.25 µM] | 12.3% [6.25 µM] | 41.3% [6.25 µM] | -17% [6.25 µM] (active) | 21.2% [6.25 µM] | 18.1% [6.25 µM] | 3.94% [6.25 µM] (active) |
| COc1cc2ncn3c(=O)c4c5c(sc4nc3c2cc1OC)CCCC5 | 91.4% | 93.8% | 96.9% | 89.8% | 100% | 115% | 80.1% | 96.4% | 105% | 106% |
| O=c1ccn2nc3ccccc3c2[nH]1 | 94.6% | 91.3% | 97.8% | 88.4% | 109% | 71.2% | 91.9% | 116% | 99.2% | 124% |
| O=c1[nH]c2ccccc2n1C1CCN(CCOc2ccccc2)CC1 | 93% | 78.9% | 98.8% | 96.7% | 94% | 37.1% | 76.3% | -22.6% (active) | 100% | 94.3% |
| COc1cccc(-c2nn(-c3ccccc3)cc2-c2ccnc(NCCNC(=O)Nc3ccccc3)c2)c1 | 62.5% | 63.9% | 89.8% | 58.7% | 53.8% | 33% | 47.6% | 30.4% | 43.2% | 50.4% |
| Cc1nc2ccccc2c(/C=C/c2ccc(Cl)cc2)c1C(=O)/C=C/c1ccc(F)cc1 | 17.3% | -8.4% (active) | 51.8% | 3.74% (active) | -66.9% (active) | 66.3% | 1.17% (active) | 74.6% | -24.7% (active) | 13.9% |
| N#Cc1c(-c2cccc(Cl)c2)cc(-c2cccc(F)c2)[nH]c1=O | 96.3% | 95.1% | 90.8% | 93.4% | 95.9% | 55.3% | 85% | 84.5% | 90.3% | 109% |
| CC(=O)c1ccc(NCC(=O)Nc2ccccn2)cc1 | 96.4% | 91.3% | 103% | 98.7% | 104% | 103% | 107% | 104% | 102% | 103% |
| CC1OC(O[C@H]2/C=C/C=C/C=C/C=C/C=C/C=C/C=C/[C@H](C)[C@@H](O)[C@@H](C)[C@H](C)OC(=O)CC(O)CC(O)CCC(O)C(O)CC(O)C[C@]3(O)C[C@H](O)C(C(=O)O)C(C2)O3)C(O)[C@H](N)C1O (stereo not given in full) | -29.7% (active) | -9.69% (active) | 20% | -82.5% (active) | -55.5% (active) | 18.6% | 16.2% | -89.9% (active) | -80% (active) | 38.5% |
| CCN(CC)c1ccc2nc3c4ccccc4c(=NC(=O)c4ccccc4-c4c5ccc(N(CC)CC)cc5[o+]c5cc(N(CC)CC)ccc45)cc-3oc2c1 | 10.9% | 76.5% | 11.6% | 17.4% | -54.1% (active) | 1.45% (active) | -5.73% (active) | 14.5% | -28.3% (active) | -80.1% (active) |
| CN1CCN(C(=O)c2c3c(n4ccccc24)C(=O)c2ncccc2C3=O)CC1 | 26.8% | 69.5% | 47.2% | 27.3% | 16.4% | 85.4% | 51.7% | 51.3% | 56.3% | 78.2% |
| CCc1ccccc1NC(=O)/C(C#N)=C/c1ccc(OC)cc1 | 98.2% | 97.5% | 87.8% | 96% | 104% | 86.9% | 91.4% | 94% | 107% | 119% |
| CC1=NOC(=O)/C1=C\c1ccc(O)cc1 | 102% | 108% | 95.2% | 99.5% | 109% | 101% | 97.5% | 97.4% | 101% | 109% |
| N#C/C(=C/C=C/c1cccc(Cl)c1)S(=O)c1ccccc1 (stereo not given) | -43.6% (active) | -33% (active) | -44.9% (active) | -17.4% (active) | -22.1% (active) | -60.9% (active) | -89.2% (active) | 1.83% (active) | -88.7% (active) | -63.1% (active) |
| Cc1ccc(-n2c(-c3ccccc3)c(-c3ccccc3)c3c(SCC(=O)n4[nH]c(N)cc4=O)ncnc32)cc1 | 90.8% | 88.8% | 101% | 87.6% | 103% | 74.7% | 79.6% | 92.5% | 96.6% | 94.4% |
| O=[N+]([O-])c1ccc(-c2cc(-c3ccc(Nc4nc(Nc5ccc(Cl)cc5)nc(Nc5ccc(Cl)cc5)n4)cc3)no2)cc1 | 84.1% | 109% | 88.4% | 87.4% | 95.9% | 66.1% | 80.9% | 88.6% | 89.7% | 95.4% |
| COc1c(CCC[P+](c2ccccc2)(c2ccccc2)c2ccccc2)cc2c(c1OC)OCO2 | 2.87% (active) | 27% | 45.4% | 15.1% | 5.26% (active) | -4.16% (active) | -11.8% (active) | 40% | 21.8% | -55.6% (active) |
| O=C(NCCCNc1cc(-c2cn(-c3ccccc3)nc2-c2cccc(O)c2)ccn1)c1ccccc1 | 46% | 54.9% | 75.2% | 47% | 30.4% | 49.8% | 7.01% (active) | 21% | -29.8% (active) | -60.3% (active) |
| CCCCN(CCCC)CC(C)(C)C(O)c1ccc(OC)c2ccccc12 (stereo not given) | -1.81% (active) | 51.7% | 44.9% | 73.7% | 39.1% | -9.57% (active) | 4.57% (active) | 63.5% | 58.4% | 71% |
| COc1ccc(-c2nc3c(N)c(CO)c(C)nc3o2)cc1 | 86.6% | 41.2% | 92.5% | 90.3% | 108% | 116% | 91.6% | 92.4% | 95.5% | 109% |
